From PubChem
The list is not random: actives were taken first. Their share in the collection is about 5.7%.
hcDAF-12 act: activates DAF-12 receptor from parasite H. contortus; HEK293 hcDAF-12 lit1-tk-luc reporter, luminescence; 0% DMSO, 100% Δ7-dafachronic acid; 1.4% of 370,000 active; activation, % at 6.8 µM;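 active = activation above the mean of all tested compounds plus 3 SD, cut at about 5.5% in these data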
DAX1 inh-1: inhibits human nuclear receptor DAX1; P51843; HEK293 Gal4-DAX1 luciferase reporter, luminescence; inhibition, % at 6.75 µM; 0.99% of 340,000 active; AID 504766;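 active = inhibition above the mean over all tested compounds plus 3 SD, cut at about 4.2% in these data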;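 note: inhibition shows as a rise in luminescence from relieved DAX1 repression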
DAX1 inh-2: DAX1 (NR0B1) inhibition, primary screen. inhibition, % at 6.8 µM. AID 652010. HEK293T StAR-luciferase reporter, SF-1/DAX-1 repression relief. 1.1% of 370,000 active;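 active = inhibition above the mean over all tested compounds plus 3 SD, cut at about 3.6% in these data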;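 note: higher inhibition means more luminescence from relief of DAX-1 repression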
AHR act: human AHR activation. P35869. AHR-responsive luciferase reporter cells, luminescence. activation, % at 5 µM. 2.5% of 320,000 active; in the data active = activation above about 47%
Target sequence (P35869 whole entry, looked up): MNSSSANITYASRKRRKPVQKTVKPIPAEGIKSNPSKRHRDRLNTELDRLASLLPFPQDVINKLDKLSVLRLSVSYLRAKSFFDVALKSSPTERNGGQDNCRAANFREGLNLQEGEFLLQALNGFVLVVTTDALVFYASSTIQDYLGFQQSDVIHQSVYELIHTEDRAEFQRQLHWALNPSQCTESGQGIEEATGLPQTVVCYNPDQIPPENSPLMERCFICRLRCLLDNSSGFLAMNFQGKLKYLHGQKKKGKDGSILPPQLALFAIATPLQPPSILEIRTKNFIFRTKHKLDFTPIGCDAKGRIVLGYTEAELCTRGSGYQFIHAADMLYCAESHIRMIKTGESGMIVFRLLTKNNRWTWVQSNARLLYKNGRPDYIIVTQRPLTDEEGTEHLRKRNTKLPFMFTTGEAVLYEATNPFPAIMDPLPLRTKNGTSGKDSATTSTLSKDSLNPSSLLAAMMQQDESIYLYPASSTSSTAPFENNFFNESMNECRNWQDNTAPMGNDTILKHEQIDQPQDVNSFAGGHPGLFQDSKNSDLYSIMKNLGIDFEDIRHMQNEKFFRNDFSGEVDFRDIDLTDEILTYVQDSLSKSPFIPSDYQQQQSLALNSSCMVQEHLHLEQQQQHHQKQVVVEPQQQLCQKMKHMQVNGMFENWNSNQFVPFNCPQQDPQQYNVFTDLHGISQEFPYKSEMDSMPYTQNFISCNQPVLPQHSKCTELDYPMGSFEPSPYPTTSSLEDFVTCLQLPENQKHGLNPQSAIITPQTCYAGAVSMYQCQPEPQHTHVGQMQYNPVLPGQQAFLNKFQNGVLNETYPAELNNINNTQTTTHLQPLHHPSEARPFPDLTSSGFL
ssDAF12 agonist: activates DAF-12 receptor from parasite S. stercoralis. HEK293 ssDAF-12/GRIP1 lit1-tk-luc reporter, luminescence; % of 3 µM dafachronic acid response. activation, % at 6.8 µM. 1% of 370,000 active. AID 652126;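 active = activation above the mean over all tested compounds plus 3 SD, cut at about 0.9% in these data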
hgDAF-12 ag: hgDAF-12 agonism, primary luciferase screen; HEK293 GAL4-hgDAF12 UAS-luciferase reporter, agonist luminescence; normalized to butyrate control; activation, % at 6.8 µM; 1.8% of 370,000 active; AID 687014;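 active = activation above a cutoff set at the mean of all screened compounds plus 3 SD, cut at about 10% in these data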
Hits are given with their value; – = inactive; · = not tested or not shown.

SMILES | hcDAF-12 act | DAX1 inh-1 | DAX1 inh-2 | AHR act | ssDAF12 agonist | hgDAF-12 ag
Cc1cccc(C)c1NC(=O)CN(c1ccccn1)S(=O)(=O)c1ccc(F)cc1 | – | – | – | – | – | –
Cc1cccc(/N=C/c2sc3ccccc3c2O)n1 | – | – | – | – | – | –
OCCNC(=S)c1ccccc1 | – | – | – | – | – | –
COc1ccc(Cc2c(C)nc(N)nc2Cl)cc1 | – | – | – | – | 1.7 | –
O=S1(=O)CC(N2CCCCC2)CN1C1CCCCC1 (configuration not stated) | – | · | – | · | – | –
COc1cccc(-c2coc3cc4oc(=O)c(CCC(=O)O)c(C)c4cc23)c1 | 5.8 | – | – | – | – | –
c1ccc(-c2nc3ccccc3c3nc4ccccc4n23)cc1 | – | – | – | 51.6 | – | –
C#CCNC(=O)C1=C[C@@H](c2cn(C(C)=O)c3ccccc23)C[C@@H](OCc2ccc(CO)cc2)O1 | – | – | – | 47.3 | – | –
CN(CC1CCOCC1)C(=O)CC1C(=O)NCCN1CC1CCCCC1 (configuration not stated) | – | 5.7 | – | – | – | –
COc1cccc(CNC(=O)CSc2nc3ccc(C)cc3[nH]2)c1 | – | – | – | 53 | – | –
O=C1OC(Cc2ccccn2)C(O)=C1C1=NCCCCN1 (configuration not stated) | – | 5.3 | – | – | – | 13.2
CCOc1cccc2sc(NC(=O)CC)nc12 | – | – | – | – | – | –
O=C(COc1ccccc1Cl)Nc1cc(Cl)ccc1O | 5.7 | 4.9 | – | · | 1.6 | –
CN1CC(C(=O)O)Cc2c1ccc1ccccc21 (configuration not stated) | – | – | – | 54 | – | –
Nc1c(C(=O)N2CCCCC2)sc2nc3c(cc12)CCCC3 | – | – | – | – | – | 12
COc1cc(/C=N/NC(=O)c2ccncc2)ccc1OC(=O)c1cc(OC)c(OC)c(OC)c1 | – | – | – | – | – | –
COc1ccccc1Cc1c(-c2cccc(Cl)c2)nc2c3ccccc3ccn12 | – | · | – | · | – | –
Cc1cccc(NC(=O)c2cc3ccccc3c(=O)o2)n1 | – | 6.5 | – | – | – | –
COc1ccc(CCN2C(=O)N[C@@H](C(C)C)C2=O)cc1 | – | – | – | – | – | –
CSc1ccc(/C=N/NC(=O)c2ccc(C)c(C)c2)cc1 | – | – | – | – | – | –
Nc1nc(NCCCN2CCOCC2)nc(Nc2ccccc2F)c1[N+](=O)[O-] | – | 4.5 | – | – | – | –
COc1ccc(C(=O)O/N=C(\N)c2ccccn2)c(OC)c1 | – | – | – | – | – | –
COc1cc(C(=O)OCC(=O)NC(=O)C2CCCCC2)ccc1OC(F)F | – | – | – | – | – | –
CSc1ccc(/C=C/C(=O)c2c(O)cc(C)oc2=O)cc1 | – | 6.6 | – | – | – | –
CS(=O)(=NS(=O)(=O)c1ccc(Cl)cc1)c1ccccc1 (configuration not stated) | – | 4.3 | – | – | – | –
SMILES | hcDAF-12 act | DAX1 inh-1 | DAX1 inh-2 | AHR act | ssDAF12 agonist | hgDAF-12 ag
COc1ccc(CCNC(=O)CCCCCn2c(SCC(N)=O)nc3cc4c(cc3c2=O)OCO4)cc1OC | – | – | – | – | – | –
CCCCCC1CCC(c2ccc(/C(N)=N/O)cc2)CC1 (configuration not stated) | – | 5.5 | – | – | – | –
O=C(CO/N=C1\CCCc2nonc21)Nc1ccc(Br)cc1 | – | – | – | 77.5 | – | –
O=Cc1cn(CCOc2ccccc2)c2ccccc12 | – | – | – | – | – | –
COc1cccc(C(=O)C2CCCN(C(=O)CCC3=NNC(=O)CC3)C2)c1 (configuration not stated) | – | – | – | – | – | –
CC(C)C(=O)Nc1ccc(Nc2ccccc2)cc1 | – | – | – | – | – | –
COc1ccc(N2CCN(C(=O)c3ccccc3N(C)S(=O)(=O)c3ccc(C)cc3)CC2)cc1 | – | – | – | · | – | –
O=C(Nc1ccc(N2CCCCC2)cc1)c1ccc2ccccc2n1 | – | 5.5 | – | 63 | – | –
O=C(O)c1ccc(COc2ccccc2/C=C2/NC(=O)N(c3cccc(Cl)c3)C2=O)cc1 | – | – | – | – | – | –
COc1cc(/C=C/C(=O)OCC(=O)NC(=O)NC(C)(C)C)ccc1O | – | 4.5 | – | – | – | –
Cc1nc(C(=O)Nc2ccccc2Cl)cc2c1[nH]c1ccccc12 | – | – | – | – | – | –
O=C(NC12CC3CC(CC(C3)C1)C2)C1CCCN1C(=O)Nc1ccccc1 (configuration not stated) | – | – | – | – | – | –
COC(=O)c1ccc(N2Cc3ccccc3/C2=N\C(=O)Nc2ccccc2)cc1 | – | – | – | – | – | –
COc1ccc(CN(CCN)C2CC(C)N(C)CC2C)cc1 (configuration not stated) | – | – | – | – | – | –
Cc1cccc(-c2cc3nc4c(c(N5CCCC(O)C5)n3n2)CCC4)c1 (configuration not stated) | – | – | – | – | – | –
COC(=O)C1=C2c3[nH]c4ccccc4c3CCN2C(=O)CC1 | – | – | – | 54 | – | –
COc1ccc(C(=O)N2C(=S)NC(=O)/C2=C\c2ccc(C)cc2)cc1 | – | – | – | – | – | 12.0
COc1ccc(C(=O)/C=C(\Nc2ccc(F)cc2)c2ccc(OC)cc2OC)c(OC)c1 | – | · | – | · | – | –
Cc1ccc(-c2nc3ccccc3s2)cc1NC(=O)c1ccc2c(c1)OCO2 | – | – | – | – | – | –
Cc1nnc(-c2cccc(Br)c2)c2cn(-c3ccccc3)nc12 | – | – | – | 48 | – | –
Clc1ccccc1-c1nnc2sc(-c3cccs3)nn12 | – | – | – | 71 | – | –
O=C(NCCc1ccccc1)C1CCCN(c2cnccn2)C1 (configuration not stated) | – | – | – | 64.0 | – | –
CC(C)(C)NS(=O)(=O)c1cc(C(=O)Nc2sccc2C#N)ccc1Cl | – | – | – | – | – | –
Cc1nnc(-c2cccc(Br)c2)c2cn(-c3cccc(Br)c3)nc12 | – | – | – | – | – | –
CCOc1cc(CNc2ccc3c(c2)CCC3)ccc1O | – | – | – | – | 1.2 | –
Cc1ccc(-c2cc3c(N=O)c4ccccc4c-3n[nH]2)cc1 | – | – | – | – | – | –
COc1ccc(/C=C/C(=O)NC(=S)Nc2cc3oc4ccccc4c3cc2OC)cc1 | – | – | – | – | – | –
CC12CCC(=O)N1C(C(=O)NCc1ccc(Cl)cc1Cl)CS2 (configuration not stated) | – | – | – | – | – | –
